Rows were chosen to be rich in hits. Some 2.5% of all compounds tested hit in one or more screens of this group.
ATG4B inh – ATG4B protease inhibitors, primary screen, biochemical, fluorescence, uHTS | ATG4B cleavage of LC3-PLA2, NBD-HPC fluorescence, 1 h | inhibition, % at 8.33 µM | hit rate 0.51% among 340,000; in the data active = inhibition above about 40%
Target sequence (Q9Y4P1 whole entry, looked up): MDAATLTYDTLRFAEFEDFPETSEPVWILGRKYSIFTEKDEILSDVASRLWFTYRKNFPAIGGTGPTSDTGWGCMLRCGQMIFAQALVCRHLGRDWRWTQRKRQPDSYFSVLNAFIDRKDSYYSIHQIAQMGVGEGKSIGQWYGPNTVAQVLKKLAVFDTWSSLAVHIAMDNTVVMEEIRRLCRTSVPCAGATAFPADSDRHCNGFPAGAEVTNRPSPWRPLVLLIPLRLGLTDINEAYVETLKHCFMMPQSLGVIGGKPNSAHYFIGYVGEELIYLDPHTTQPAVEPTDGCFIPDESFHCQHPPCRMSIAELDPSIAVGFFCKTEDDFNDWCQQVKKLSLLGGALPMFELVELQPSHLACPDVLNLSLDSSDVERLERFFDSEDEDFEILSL
V-ATPase pH – regulators of yeast V-ATPase proton pumping, primary screen, pHLuorin cytosolic pH fluorescence. response, % at 10 µM. hit rate 0.37% among 350,000. S. cerevisiae; in the data active = response mostly above about 7.3%, no sharp cut-off; inactive = mostly below about 5.4%; note: actives read high
Efflux pump inh – inhibitors of Candida efflux pumps in yeast, primary screen, S. cerevisiae, Nile Red, multiplex; S. cerevisiae Candida pump triplex; inhibition, % at 10 µM; hit rate 0.44% among 330,000; AID 485275, 2010;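 active = plate passing quality check with inhibition over a set limit, or well fluorescence over plate mean plus 4 SD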;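 note: Nile Red retained in pooled yeast measured as flow cytometry median fluorescence; 0% = buffer negative control and 100% = Enniatin B positive control; higher means more Nile Red kept so more efflux inhibition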
Mot1-301 SUMO – yeast Mot1-301 growth rescue at high temperature, primary screen, SUMOylation pathway inhibitor project, S. cerevisiae, ATP luminescence, 38.5C; hit rate 1% among 320,000; S. cerevisiae Mot1-301 growth rescue; percent above DMSO median, 100 means doubled; growth rescue, % at 18.8 µM; AID 2716, 2010;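 active = every valid replicate shows activation above 250% relative to neutral control wells; inactive = the rest, any valid replicate at or below 250%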;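 note: OY570 slx delta 5 strain wells were the positive control but not used for scaling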
AI-2 QS mod – Vibrio harveyi AI-2 quorum sensing modulators, primary screen, JMH597 strain, luminescence/OD600 ratio; Vibrio harveyi JMH597 AI-2 luminescence/OD600 ratio, 9 h; active compounds read low; strain lacks LuxN and CqsS sensors; 0 = neutral-control median; activity change, % at 7.5 µM; hit rate 0.4% among 300,000; in the data active = activity change below about -75%, passing the limit was not always enough;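 note: luminescence divided by OD600 gain over 9 h not by final OD600 alone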
Yeast Mot1 SUMO – growth restoration of Mot1-301 yeast on galactose, dose response, SUMO pathway inhibitor project, whole organism, S. cerevisiae, ATP luminescence, cherry-picked samples | 2,300 tested, under 10 active | growth activity, percent, % at 42 µM | AID 493004, 2010 | shares compounds with Mot1-301 SUMO | S. cerevisiae Mot1-301 galactose growth, 24 h; -100 = growth of slx-deleted rescue strain;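 active = Signal drops as the depositor expects, and the fitted half-maximal dose is no more than ten times the top valid tested dose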;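 note: more negative values mean stronger growth rescue toward the control strain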
* hit, by the source's call; x = not tested or not shown; + = active, no number; [ ] = remark or other dose.

SMILES	ATG4B inh	V-ATPase pH	Efflux pump inh	Mot1-301 SUMO	AI-2 QS mod	Yeast Mot1 SUMO
CC(C)(C)n1cnc2cc(NC(=O)c3ccc(Cl)cc3)ccc21	3.6	-0.7	0.1	562.1*	-5.4	-0.6
CCCc1nnc(NS(=O)(=O)c2ccc(C)cc2)o1	-2.3	-1.2	x	x	x	x
S=C(Nc1ccccc1Cl)N1CCOCC1	0.1	2.0	0.3	651.3*	13.6	1.3
CN(C)S(=O)(=O)c1cccc(NC(=O)C(c2ccccc2)c2ccccc2)c1	2.8	-0.9	0.0	403.9*	20.2	0.1
CCc1ccc(NC(=S)N(Cc2cccc(Br)c2)CC2CCC(C(=O)O)CC2)cc1 (stereo not given)	1.7	-1.6	0.4	591.5*	59.6	-0.9
CCOC(=O)c1c(CSc2ccccc2)n(C)c2cc(Br)c(O)c(CN(C)C)c12	-8.4	0.6	-0.1	-13.5	8.2	x
CC1/C(=N/O)CC(c2ccccc2)NC1c1ccccc1 (stereo not given)	-2.3	0.2	0.0	-11.6	6.9	x
CCCCCCCCCCCC1N=C(N)NC(CCCO)=C1C(=O)OC (stereo not given)	13.3	-3.4	x	x	x	x
COc1ccc(NC(=O)C2CCN(c3cc(C)nc(-c4ccccc4)n3)CC2)cc1	-19.3	-0.8	0.0	+	-15.3	-0.1
COc1ccc(C(C(=O)NC(C)(C)C)N(C(=O)CCC(=O)Nc2cc(C)on2)c2ccccc2F)cc1 (stereo not given)	-2.0	-0.9	-0.1	5.1	-1.1	x
CC(=O)Nc1cccc(NC(=S)Nc2ccc(F)cc2F)c1	-0.3	3.6	-0.2	604.8*	5.8	-0.1
Cc1cccc(N/N=C2/COC(C)(C)CC2=O)c1	5.2	1.9	-0.1	53.4	18.3	x
CCOc1ccc(NC(=S)Nc2ccc3nsnc3c2)cc1	14.4	1.0	0.3	30.9	13.7	x
O=C(CSc1nc(O)cc(=O)n1-c1ccccc1)NC1CCCCC1	0.0	4.0	0.1	583.8*	10.9	0.4
CC1(C)CCc2cc(CN3CCN(c4ccccn4)CC3)ccc2O1	2.2	-1.1	0.0	724.7*	17.6	0.1
N#C/C(=C/c1ccc(N2CCCCC2)o1)C(=O)Nc1ccc(Cl)cc1	7.6	-1.0	-0.1	587.2*	12.0	0.4
CC1=CC2=NC(=O)/C(=C\c3cc(C)n(-c4ccccc4)c3C)C(=N)N2O1	14.0	6.2	-0.4	510.6*	4.6	-0.8
Cc1nc(NCCc2ccc(Cl)cc2)c2nnn(Cc3ccccc3)c2n1	-2.3	-3.4	-0.2	-5.2	7.7	x
c1ccc(Nc2ccc3c4c(cccc24)CC3)cc1	9.3	0.1	0.3	17.7	-4.8	x
O=C(O)c1cccnc1SCC(=O)N1CCCCCC1	4.0	3.0	-0.1	-4.8	21.3	x
CC(C)CC(=O)Nc1ccc(C(=O)CN2C(=O)NC3(CCOc4ccccc43)C2=O)cc1 (stereo not given)	-6.6	-1.6	0.1	566.4*	16.4	1.0
COCc1nnc(NC(=O)CC(C)C)s1	1.0	-1.6	0.1	644.0*	x	0.4
Cc1cc(C)c(C)c(S(=O)(=O)N2CCC(C(=O)N3CCN(c4ccc(F)cc4)CC3)CC2)c1C	-11.9	-3.1	x	x	x	x
CCC(=O)c1c[nH]c(C(=O)NCCCn2ccnc2)c1	8.0	-5.0	0.2	+	10.4	0.2
COc1cc(OC)c(C(=O)N2CCN(c3ccccn3)CC2)cc1OC	4.5	-4.0	-0.1	798.2*	18.8	0.5
SMILES	ATG4B inh	V-ATPase pH	Efflux pump inh	Mot1-301 SUMO	AI-2 QS mod	Yeast Mot1 SUMO
O=C1c2cccc(O)c2C(=O)c2c(O)cccc21	x	x	0.1	-53.3	2.5	x
Cc1c(C(=O)NC(=S)Nc2ccccc2N2CCCC2)cccc1[N+](=O)[O-]	6.3	-2.0	0.1	425.5*	19.5	0.1
COc1ccc(N2CC(C(=O)N3CCc4ccccc43)CC2=O)cc1 (stereo not given)	2.5	1.3	4.4	449.9*	23.2	-0.1
Cc1cc(=O)[nH]c(SCc2nnc(-c3ccccc3)o2)n1	4.1	x	0.1	8.9	-4.2	x
CCOC(=O)c1ccc(CNC(=O)Cn2nnc(-c3ccc(C)cc3)n2)o1	-7.7	-0.6	-0.1	+	x	0.9
CCOc1ccc2nc(NCCCNS(=O)(=O)c3ccccc3)c(C#N)cc2c1	-11.0	-2.5	0.2	-4.5	8.8	x
CCN(CC)C(=O)C1CCCN(c2ccc([N+](=O)[O-])cc2/C=N/NC(=O)c2cccc(Br)c2)C1 (stereo not given)	-7.7	-0.6	0.4	648.2*	48.1	-0.1
CN1CCC(N(C)C(=O)c2ccc(Cl)c(S(=O)(=O)N3CCOCC3)c2)CC1	-4.2	-2.1	x	x	x	x
CCOC(=O)CN1C(=O)N[C@@H](CCc2ccccc2)[C@@H](C(=O)OC)[C@H]1C	-5.3	-1.7	-0.1	279.4	18.4	x
COc1ccc(O)c(C(=O)c2cnn(C(=O)c3cccc(N(C)C)c3)c2)c1	-5.8	0.6	0.1	228.6	x	x
COc1ccc(NC(=O)c2ccc(-n3cncn3)c([N+](=O)[O-])c2)cc1	3.1	6.7	-0.1	900.8*	27.2	-0.6[21 µM]
Cc1cccc(C(=O)NCC(=O)N2CCN(c3ccc(Cl)cc3)CC2)c1	-0.7	0.9	0.3	367.6*	14.4	0.3
O=C(CCSc1ccccc1)NNC(=O)c1ccccc1F	-1.1	4.0	-0.1	517.2*	x	-0.5
C(=N\Nc1ccc2nncn2n1)/c1ccccn1	-1.1	-3.9	0.0	498.8*	38.0	0.2
CCNC(=O)C1CC(=O)N(Cc2ccc3c(c2)OCO3)C(=Nc2ccc(F)cc2)S1 (stereo not given)	-3.8	-0.2	-0.1	780.6*	8.5	0.6
CN(C)C(CNC(=O)c1ccc(C2SCCS2)cc1)c1ccccc1 (stereo not given)	7.0	0.4	-0.1	-11.0	x	x
COC(=O)c1ccc(CSc2nnnn2-c2ccccc2)o1	-1.3	0.5	0.0	+	27.1	1.1
O=C(OCc1ccccc1)N(CCF)c1cn(Cc2ccccc2)c(=O)n(Cc2ccccc2)c1=O	-1.7	7.0	x	x	x	x
CCc1ccc(OC(=O)Cc2ccc(OC)c(S(=O)(=O)N3CCOCC3)c2)cc1	-10.3	-3.3	-0.1	-8.2	x	x
CC(=O)Cn1c(=O)oc2ccccc21	-2.4	-1.7	-0.2	-23.5	5.3	x
